Integrin act MD – qHTS for Activators of Integrin-Mediated Alleviation for Muscular Dystrophy; actives 0.064% (n = 350,000); AID 624291, 2012; alpha7betagal myoblasts, beta-gal FDG fluorescence, 48 h; Potency, µM (highest dose often 38.3 µM), for inactives: at the highest dose activation, hits mostly activators; active = well fitted activation curve with a large enough effect; inconclusive = small, poorly fitted or top-dose-only effect; inactive = no such curve, though single readings can be large or run the other way;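 note: potency is the fitted concentration of half-maximal effect; 100% = response of the positive control SU9516; nearly all actives have a fitted effect of over 60% in size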
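Alpha7betagal+/- myoblasts (passage 13) were plated 16-24 hr, then exposed to compounds (1:260 dilution of DMSO stock) for 48 hours at 37C. After MPER lysis, β-galactosidase reporter activity was read as FDG fluorescence (ex 480/em 540) after 30 minutes.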
D3 antag – qHTS of D3 Dopamine Receptor Antagonist: qHTS; D(3) dopamine receptor (Homo sapiens), P35462; D3R cells, DiscoveRx beta-arrestin luminescence, antagonist mode; stronger effect = lower value; max response, negative = inhibition, %; actives 2.5% (n = 360,000); AID 652054, 2013; in the data active = max response below about -50%; inconclusive = no clear call, values can overlap the other calls; note: % is set by controls: 0 for no effect and ±100 for the full control effect
Target sequence (P35462 whole entry, looked up): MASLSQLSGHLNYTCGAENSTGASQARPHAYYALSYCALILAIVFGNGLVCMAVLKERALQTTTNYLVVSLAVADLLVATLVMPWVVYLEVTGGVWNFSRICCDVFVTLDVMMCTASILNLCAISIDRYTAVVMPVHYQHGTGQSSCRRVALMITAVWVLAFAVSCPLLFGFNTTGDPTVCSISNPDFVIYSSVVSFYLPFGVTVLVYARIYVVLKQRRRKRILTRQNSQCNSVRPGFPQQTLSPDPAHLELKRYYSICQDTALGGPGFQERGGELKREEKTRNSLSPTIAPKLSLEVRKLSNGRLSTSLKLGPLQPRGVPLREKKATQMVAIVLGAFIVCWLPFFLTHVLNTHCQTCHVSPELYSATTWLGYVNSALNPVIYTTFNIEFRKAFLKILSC
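Cells plated overnight at 1500 cells/well, then exposed to library compounds with dopamine controls for 90 minutes at 37 degrees C. DiscoveRx reagent added for 30–60 minutes at room temperature; luminescence read, quantitative HTS format.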
D3 ag – qHTS of D3 Dopamine Receptor Agonist: qHTS; D(3) dopamine receptor (Homo sapiens), P35462; D3R DiscoveRx beta-arrestin cells, luminescence, 90 min; max activation, %; actives 0.58% (n = 410,000); in the data active = max activation above about 30%; note: 0% is about no effect
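Agonist mode: compounds and dopamine controls were applied to plated cells for 90 min at 37 degrees C after an overnight attachment at 1500 cells/well. Luminescent read-out followed 30 - 60 minutes at room temperature with DiscoveRx detection reagent.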
* marks the source's active call; other numbers are inactive results; ! = not active in a repeat; [ ] = another dose, or the depositor's remark. Rows were chosen to be rich in hits. Some 2.9% of all compounds tested hit in one or more screens of this group.

Results for COc1ccc(CCN2C(=O)C3C4C=CC(C3C2=O)C2C(=O)N(CCc3ccc(OC)c(OC)c3)C(=O)C42)cc1OC (stereo not given) ?
Integrin act MD: -10.3%; D3 antag: -18.5; D3 ag: 30.6*

What do the screens show for `O=C(CSCC(=O)N1CCOCC1)Nc1ccccc1`?
Integrin act MD: 19.6%; D3 antag: 7.6; D3 ag: -3.5

How did COc1ccc(CCNS(=O)(=O)c2ccc(N3CCCCS3(=O)=O)cc2)cc1 do in these assays?
D3 ag: -10.4

Results for O=C(Cn1cc(C(F)(F)F)ccc1=O)N/N=C/c1ccccc1O ?
Integrin act MD: -29.8%; D3 antag: 14.2; D3 ag: 1.8

Results for C[C@H](CO)N1C[C@H](C)[C@@H](CN(C)C(=O)Nc2ccccc2)Oc2c(NC(=O)C3CCCCC3)cccc2C1=O ?
Integrin act MD: -20.1%; D3 antag: 11.5; D3 ag: 9.0

What do the screens show for `O=C(c1ccccc1)N1CCN(C(=O)N2CCOCC2)CC1`?
Integrin act MD: -3.6%; D3 antag: 14.8; D3 ag: 0.1

How did CCCN(CCC)S(=O)(=O)c1ccc(C(=O)Nc2cccnc2)cc1 do in these assays?
Integrin act MD: 3.7%; D3 antag: 13.2; D3 ag: -1.7

How did CN(C)CC/C=C1\c2cc(F)ccc2CSc2ccccc21 do in these assays?
Integrin act MD: -46.0%; D3 antag: -51.7*; D3 ag: -43.5

How did Cc1onc(-c2ccccc2Cl)c1C(=O)NNC(=O)c1cccc(F)c1 do in these assays?
Integrin act MD: -5.4%; D3 antag: -12.8; D3 ag: -8.0

Results for O=C(CN1c2cccc3cccc(c23)S1(=O)=O)NCc1ccc(F)cc1 ?
Integrin act MD: 15.5%; D3 antag: 3.3; D3 ag: -5.8

Results for CCCCn1nnnc1SCC(=O)NNC(=O)c1ccco1 ?
Integrin act MD: inconclusive; D3 antag: -5.9; D3 ag: -2.4

Results for O=C(c1cc(C2CC2)nn1-c1ccccc1)N1CCN(c2ncc(C(F)(F)F)cc2Cl)CC1 ?
Integrin act MD: -18.0%; D3 antag: 0.0; D3 ag: -5.3

Results for Cc1ccc2c3c(cccc13)-c1ccccc1C2=O ?
Integrin act MD: 3.7%; D3 antag: 3.3; D3 ag: 5.7

How did Oc1c(Br)cc(/C=N/Nc2ccc(Cl)nn2)cc1Br do in these assays?
Integrin act MD: -8.1%; D3 antag: -18.5; D3 ag: 4.1

What do the screens show for `CCC(C)NC(=O)CN1C(=O)C(CC)Sc2ccccc21` (stereo not given)?
Integrin act MD: inconclusive; D3 antag: -0.8; D3 ag: 1.2

What do the screens show for `O=C(NCC(c1ccco1)N1CCCC1)c1ccccc1F` (stereo not given)?
Integrin act MD: 0.0%; D3 antag: inconclusive; D3 ag: -1.9

Results for COc1cccc(Cn2c(=O)cc(C)c3c(C)nn(C)c32)c1 ?
D3 ag: 14.0

What do the screens show for `CCN(C[C@H]1N[C@@](CC)(C(=O)OC)[C@H]2C(=O)N(C)C(=O)[C@@H]12)S(=O)(=O)c1ccc(C)cc1`?
Integrin act MD: -14.8%; D3 antag: inconclusive; D3 ag: -2.7

Results for C=CCNCCCCOc1ccc(OCc2ccccc2)cc1 ?
Integrin act MD: -34.6%; D3 antag: -10.3; D3 ag: -5.7

How did c1ccc(CN2CCN(c3nc(NCc4ccco4)c4ccccc4n3)CC2)cc1 do in these assays?
Integrin act MD: -42.2%; D3 antag: -81.9*; D3 ag: -13.1

What do the screens show for `CCN(Cc1ccccc1)c1ccc(N=Nc2nn(C)c(C)c2[N+](=O)[O-])cc1`?
Integrin act MD: -34.3%; D3 antag: -50.8*; D3 ag: -11.7

What do the screens show for `COc1ccc(C)cc1NC(=O)CCN1CCCC1`?
Integrin act MD: 25.7%; D3 antag: 0.0; D3 ag: -7.8

How did O=C(CCNC(=O)c1ccc(Br)cc1)NCc1ccccc1F do in these assays?
Integrin act MD: -5.6%; D3 antag: -2.9; D3 ag: -4.7

What do the screens show for `Cc1c(C(=O)NC(C)CN2CCCCC2)oc2ccccc12` (stereo not given)?
Integrin act MD: -13.7%; D3 antag: -77.1*; D3 ag: -54.2

How did Cc1nc(Nc2ccc(S(=O)(=O)N3CCCCC3C)cc2)c2nnn(Cc3ccccc3)c2n1 (stereo not given) do in these assays?
Integrin act MD: -29.5%; D3 antag: -58.6*; D3 ag: -5.0

Results for CC(C)Cn1c(N)c(C(=O)COC(=O)C2CC(=O)N(c3ccc4c(c3)OCCO4)C2)c(=O)n(C)c1=O (stereo not given) ?
Integrin act MD: -16.7%; D3 antag: -1.6; D3 ag: 12.1

How did Cc1ccsc1/C=N/NC(=O)c1c[nH]c2ccccc12 do in these assays?
Integrin act MD: 12.5%; D3 antag: -51.4*; D3 ag: -0.9

Results for COC(=O)C[C@@H]1CC[C@@H](NC(=O)c2ccccc2F)[C@@H](CO)O1 ?
D3 antag: 0.5; D3 ag: 6.2

What do the screens show for `COCCNC(=O)c1c(C)cc(C)cc1C`?
Integrin act MD: 0.2%; D3 antag: -76.9*; D3 ag: 0.1

How did c1ccc(COc2ccc(OCCCN3CCCCC3)cc2)cc1 do in these assays?
Integrin act MD: -53.1%; D3 antag: -79.9*; D3 ag: 2.5

Results for CCOc1ccc(N(CC(=O)NCCSCc2ccco2)S(=O)(=O)c2ccc(C)cc2)cc1 ?
Integrin act MD: -9.1%; D3 antag: 5.6; D3 ag: -3.4

Results for COc1cccc(C(=O)NCCS(=O)(=O)N2CCCCC2)c1 ?
Integrin act MD: 8.8%; D3 antag: 4.6; D3 ag: -2.2

Results for CC1=C(/C=C/C(C)=C/C=C/C(C)=C/C(=O)Nc2ccc(O)cc2)C(C)(C)CCC1 ?
Integrin act MD: -56.4%; D3 antag: 23.2; D3 ag: 69.1*!

Results for COc1ccc(C(CNC(=O)c2cccc(S(=O)(=O)Nc3ccccc3OC)c2)N2CCCCC2)cc1 (stereo not given) ?
Integrin act MD: -5.6%; D3 antag: -80.8*; D3 ag: -27.9

How did O=C(CC1Sc2ccccc2NC1=O)NNc1cc(Cl)ccc1Cl (stereo not given) do in these assays?
Integrin act MD: -30.6%; D3 antag: 47.3; D3 ag: 35.8*

What do the screens show for `Cc1c(C(=O)N2CCCCCC2)oc2ccccc12`?
Integrin act MD: -1.8%[7.66 µM]; D3 antag: 26.4; D3 ag: -9.0

Results for CCOC(=O)N=Nc1c(O)n(CC(=O)OC)c2ccccc12 ?
Integrin act MD: 10.3%; D3 antag: 5.7; D3 ag: 2.6

Results for CCC(=O)Nc1cc(C)c(OC)c(C)c1 ?
Integrin act MD: 12.5%; D3 antag: -10.1; D3 ag: -3.1

Results for COCCNC(=O)C1(C)CCCN(CCOc2ccc(Cl)cc2)C1 (stereo not given) ?
D3 antag: -55.1*; D3 ag: -6.3

Results for COc1ccc(-c2cc3nc(NCCNC(C)=O)n(C)c(=O)c3s2)c(C)c1 ?
D3 antag: 11.2; D3 ag: 3.3

How did Nc1cc(CN2C(=O)c3ccccc3C2=O)cc(Cl)c1O do in these assays?
Integrin act MD: -21.8%; D3 antag: 10.3; D3 ag: 31.4*

What do the screens show for `CCc1nnc(NS(=O)(=O)c2ccc(NC(=S)NC(=O)/C=C/c3ccccc3)cc2)s1`?
Integrin act MD: -2.0%; D3 antag: -67.9*; D3 ag: -7.9

High-throughput results from PubChem.
